Common to all, as to set-up: scale not given: direction of the effect not stated beside the values
Assay [1] has as its target Protein translocase subunit SecA (Escherichia coli (strain K12)) (UniProt P10408). Kind of assay: Assay to Identify E. coli SecA ATPase Inhibitors. It is filed as functional. Conditions: 30 µM.
For assay [2], the target named is T1, Ubiquitin-activating enzyme e1, putative (Leishmania donovani (strain BPK282A1)) (UniProt E9BSI1).
T1 sequence (whole entry): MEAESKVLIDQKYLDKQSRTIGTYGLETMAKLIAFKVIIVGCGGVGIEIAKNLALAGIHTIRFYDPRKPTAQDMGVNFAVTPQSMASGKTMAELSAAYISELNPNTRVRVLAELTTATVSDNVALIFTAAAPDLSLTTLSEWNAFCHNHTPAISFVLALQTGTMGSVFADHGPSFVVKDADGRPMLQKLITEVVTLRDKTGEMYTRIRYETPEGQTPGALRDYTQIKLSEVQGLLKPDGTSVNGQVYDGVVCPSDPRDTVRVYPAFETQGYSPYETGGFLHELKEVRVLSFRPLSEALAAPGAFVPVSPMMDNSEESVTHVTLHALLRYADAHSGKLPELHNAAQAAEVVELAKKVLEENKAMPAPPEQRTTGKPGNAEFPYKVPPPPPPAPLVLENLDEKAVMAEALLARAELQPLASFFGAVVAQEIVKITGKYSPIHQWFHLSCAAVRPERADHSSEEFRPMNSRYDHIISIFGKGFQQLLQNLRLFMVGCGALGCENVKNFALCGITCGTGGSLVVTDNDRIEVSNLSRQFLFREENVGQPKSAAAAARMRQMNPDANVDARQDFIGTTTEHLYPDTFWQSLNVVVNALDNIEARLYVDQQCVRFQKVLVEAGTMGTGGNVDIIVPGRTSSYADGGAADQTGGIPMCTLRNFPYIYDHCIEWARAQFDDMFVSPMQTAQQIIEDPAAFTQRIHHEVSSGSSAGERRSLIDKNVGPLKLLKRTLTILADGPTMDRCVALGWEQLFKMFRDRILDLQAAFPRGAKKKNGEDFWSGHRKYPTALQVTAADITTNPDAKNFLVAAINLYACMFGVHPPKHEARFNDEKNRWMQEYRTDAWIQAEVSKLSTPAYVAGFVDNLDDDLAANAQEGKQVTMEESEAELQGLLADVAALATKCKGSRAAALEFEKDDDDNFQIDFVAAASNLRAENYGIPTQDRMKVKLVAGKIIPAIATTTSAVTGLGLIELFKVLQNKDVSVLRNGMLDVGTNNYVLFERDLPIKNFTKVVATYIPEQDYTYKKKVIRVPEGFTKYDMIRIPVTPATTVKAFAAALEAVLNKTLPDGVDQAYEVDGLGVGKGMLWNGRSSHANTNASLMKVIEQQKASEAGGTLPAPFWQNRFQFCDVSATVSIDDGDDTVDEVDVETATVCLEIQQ
Kind of assay: Leishmania donovani Ubiquitin Activating Enzyme (LdE1). It is filed as functional. Conditions: 30 µM.

For assay [3], the target named is AMP-activated protein kinase, AMPK (Homo sapiens) (UniProt P54646+O43741+P54619+Q9UGJ0+Q9Y478+Q13131+Q9UGI9). Nature of the assay: AMP-dependent Kinase enzyme assay. An in vitro enzyme assay that detects ADP turnover that is directly proportional to AMPK activity. This uses naive AMPK that is activated during the assay with MK-8722. Conditions: 30 µM. It is filed as functional.

In assay [4] the target is Sialic acid-binding Ig-like lectin 9 (Homo sapiens) (UniProt Q9Y336). Kind of assay: Hs-Siglec9 ALPHAscreen SOP 20170721. Conditions: 10 µM. (In general: In Alpha technology, singlet oxygen from a donor bead excites a nearby acceptor bead.)
Another assay has as its system Trypanosoma cruzi. Nature of the assay: Trypanosoma cruzi phosphomannomutase and mannose-1-phosphate guanylyltransferase assay. It is filed as functional. Conditions: 10 µM.
The target in assay [5] is T2, Arginase-2, mitochondrial (Homo sapiens) (UniProt P78540).
T2 sequence (whole entry): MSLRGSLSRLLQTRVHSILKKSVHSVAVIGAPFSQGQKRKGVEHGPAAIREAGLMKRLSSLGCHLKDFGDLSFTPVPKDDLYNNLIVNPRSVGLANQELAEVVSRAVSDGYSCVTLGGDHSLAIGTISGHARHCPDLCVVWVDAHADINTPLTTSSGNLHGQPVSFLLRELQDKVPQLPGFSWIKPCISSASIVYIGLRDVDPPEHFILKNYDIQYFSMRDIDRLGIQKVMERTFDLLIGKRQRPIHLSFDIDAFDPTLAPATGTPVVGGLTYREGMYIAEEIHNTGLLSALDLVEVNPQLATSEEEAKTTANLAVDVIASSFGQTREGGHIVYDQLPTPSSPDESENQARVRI
Kind of assay: in vitro enzyme assay to detect the production of urea directly proportional to the activity of Arginase II. Note: in the data most compounds retested in dose-response had high values. Conditions: 33.3 µM. Format: functional.

For assay [6], the target named is T3, Proteasome subunit beta (Trypanosoma cruzi) (UniProt O96673).
T3 sequence (whole entry): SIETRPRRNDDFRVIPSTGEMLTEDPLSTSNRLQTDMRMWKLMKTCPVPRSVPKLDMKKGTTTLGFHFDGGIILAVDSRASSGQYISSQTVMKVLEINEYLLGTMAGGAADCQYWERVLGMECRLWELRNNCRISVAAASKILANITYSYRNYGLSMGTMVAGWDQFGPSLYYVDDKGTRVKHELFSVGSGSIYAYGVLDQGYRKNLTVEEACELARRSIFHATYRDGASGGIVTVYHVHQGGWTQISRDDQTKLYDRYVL
Nature of the assay: Trypanosoma cruzi proteasome chymotrypsin-like activity (TcProtChymo) assay. Note: in the data most compounds retested in dose-response had high values. Conditions: 9.37 µM. Format: functional.

The species entered for the next assay is Homo sapiens. Nature of the assay: To identify inhibition of the IFN signalling (Jak-Stat) pathway via expression of an eGFP reporter gene under the control of an IFN-stimulated response element (ISRE) containing MxA promoter. It is filed as functional. Conditions: 30 µM. A general note: A reporter such as luciferase makes a cellular process visible.
Assay [7] addresses T4, Tyrosyl-tRNA synthetase, putative (Trypanosoma cruzi (strain CL Brener)) (UniProt Q4DSP6).
T4 sequence (whole entry): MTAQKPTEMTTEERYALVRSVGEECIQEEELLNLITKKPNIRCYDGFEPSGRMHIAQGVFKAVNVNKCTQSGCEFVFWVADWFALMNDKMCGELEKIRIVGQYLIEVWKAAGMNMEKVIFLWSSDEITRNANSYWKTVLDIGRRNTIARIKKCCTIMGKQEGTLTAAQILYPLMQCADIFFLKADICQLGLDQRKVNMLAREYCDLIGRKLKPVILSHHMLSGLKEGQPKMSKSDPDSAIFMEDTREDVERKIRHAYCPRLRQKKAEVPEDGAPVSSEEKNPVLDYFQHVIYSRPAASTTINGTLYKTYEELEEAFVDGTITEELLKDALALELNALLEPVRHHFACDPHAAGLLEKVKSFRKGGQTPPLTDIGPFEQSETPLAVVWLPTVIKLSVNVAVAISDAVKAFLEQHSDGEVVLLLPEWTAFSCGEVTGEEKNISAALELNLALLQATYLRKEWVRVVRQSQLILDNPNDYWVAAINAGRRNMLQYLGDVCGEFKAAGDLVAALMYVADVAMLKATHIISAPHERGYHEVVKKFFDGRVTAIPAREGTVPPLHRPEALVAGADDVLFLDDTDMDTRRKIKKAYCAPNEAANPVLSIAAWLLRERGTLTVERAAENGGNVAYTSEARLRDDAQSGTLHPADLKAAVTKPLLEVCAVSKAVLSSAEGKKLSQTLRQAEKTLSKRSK
Nature of the assay: Trypanosoma cruzi tyrosyl tRNA synthetase (TcYRS) _High Tyrosine SOP. Note: in the data most compounds retested in dose-response had high values. Format: functional. Conditions: 30 µM.

The target in assay [8] is T4, Tyrosyl-tRNA synthetase, putative (Trypanosoma cruzi (strain CL Brener)). Kind of assay: Trypanosoma cruzi tyrosyl tRNA synthetase (TcYRS) SOP. Format: functional. Conditions: 30 µM.
Assay [9] addresses Chromo domain-containing protein 1 (Saccharomyces cerevisiae (strain ATCC 204508 / S288c) (Baker's yeast)) (UniProt P32657). Kind of assay: ScCHD-1 Enzyme Inhibition Assay. Note: in the data most compounds retested in dose-response had high values. It is filed as functional. Conditions: 30 µM.

Each structure is given as a SMILES string. For some of these results: Measured potencies and affinities stand elsewhere.

Sialic acid-binding Ig-like lectin 9 (Homo sapiens), sequence (Q9Y336 whole entry): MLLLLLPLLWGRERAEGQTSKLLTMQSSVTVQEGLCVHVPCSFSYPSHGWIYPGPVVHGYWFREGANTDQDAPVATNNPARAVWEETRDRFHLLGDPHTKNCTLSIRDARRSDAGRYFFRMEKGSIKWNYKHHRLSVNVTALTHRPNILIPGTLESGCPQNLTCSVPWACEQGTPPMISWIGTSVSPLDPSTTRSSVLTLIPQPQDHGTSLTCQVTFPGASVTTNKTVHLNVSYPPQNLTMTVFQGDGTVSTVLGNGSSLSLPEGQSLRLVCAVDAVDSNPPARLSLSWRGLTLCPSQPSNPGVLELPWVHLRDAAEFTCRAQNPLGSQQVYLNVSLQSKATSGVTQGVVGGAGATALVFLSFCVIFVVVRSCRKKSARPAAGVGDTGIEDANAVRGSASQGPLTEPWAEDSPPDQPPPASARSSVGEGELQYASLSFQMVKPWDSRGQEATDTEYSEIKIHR
Protein translocase subunit SecA (Escherichia coli (strain K12)), sequence (P10408 whole entry): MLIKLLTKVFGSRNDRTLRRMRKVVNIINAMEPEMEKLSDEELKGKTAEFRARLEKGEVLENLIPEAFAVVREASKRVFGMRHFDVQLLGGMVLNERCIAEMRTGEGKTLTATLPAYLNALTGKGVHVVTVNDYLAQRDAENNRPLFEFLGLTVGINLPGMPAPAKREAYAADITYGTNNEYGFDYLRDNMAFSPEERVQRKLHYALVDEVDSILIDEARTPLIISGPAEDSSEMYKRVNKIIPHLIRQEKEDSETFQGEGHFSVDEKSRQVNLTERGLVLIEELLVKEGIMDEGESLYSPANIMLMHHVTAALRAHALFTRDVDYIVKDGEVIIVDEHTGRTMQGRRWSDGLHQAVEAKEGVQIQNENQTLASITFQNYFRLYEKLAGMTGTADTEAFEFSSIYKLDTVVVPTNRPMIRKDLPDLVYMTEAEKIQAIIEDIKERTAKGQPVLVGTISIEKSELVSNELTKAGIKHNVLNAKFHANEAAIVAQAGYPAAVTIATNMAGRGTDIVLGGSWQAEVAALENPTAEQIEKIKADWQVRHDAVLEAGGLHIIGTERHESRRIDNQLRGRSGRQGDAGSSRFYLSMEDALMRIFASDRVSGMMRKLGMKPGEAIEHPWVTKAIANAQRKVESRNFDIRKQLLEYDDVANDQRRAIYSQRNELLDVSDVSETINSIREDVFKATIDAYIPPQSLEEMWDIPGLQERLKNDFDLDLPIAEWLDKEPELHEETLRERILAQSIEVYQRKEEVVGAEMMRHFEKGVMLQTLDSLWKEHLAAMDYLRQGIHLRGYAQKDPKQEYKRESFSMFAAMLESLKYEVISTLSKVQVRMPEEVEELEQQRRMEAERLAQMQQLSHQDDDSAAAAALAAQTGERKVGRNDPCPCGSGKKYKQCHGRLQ
Chromo domain-containing protein 1 (Saccharomyces cerevisiae (strain ATCC 204508 / S288c) (Baker's yeast)), sequence (P32657 whole entry, the tested form may be a part): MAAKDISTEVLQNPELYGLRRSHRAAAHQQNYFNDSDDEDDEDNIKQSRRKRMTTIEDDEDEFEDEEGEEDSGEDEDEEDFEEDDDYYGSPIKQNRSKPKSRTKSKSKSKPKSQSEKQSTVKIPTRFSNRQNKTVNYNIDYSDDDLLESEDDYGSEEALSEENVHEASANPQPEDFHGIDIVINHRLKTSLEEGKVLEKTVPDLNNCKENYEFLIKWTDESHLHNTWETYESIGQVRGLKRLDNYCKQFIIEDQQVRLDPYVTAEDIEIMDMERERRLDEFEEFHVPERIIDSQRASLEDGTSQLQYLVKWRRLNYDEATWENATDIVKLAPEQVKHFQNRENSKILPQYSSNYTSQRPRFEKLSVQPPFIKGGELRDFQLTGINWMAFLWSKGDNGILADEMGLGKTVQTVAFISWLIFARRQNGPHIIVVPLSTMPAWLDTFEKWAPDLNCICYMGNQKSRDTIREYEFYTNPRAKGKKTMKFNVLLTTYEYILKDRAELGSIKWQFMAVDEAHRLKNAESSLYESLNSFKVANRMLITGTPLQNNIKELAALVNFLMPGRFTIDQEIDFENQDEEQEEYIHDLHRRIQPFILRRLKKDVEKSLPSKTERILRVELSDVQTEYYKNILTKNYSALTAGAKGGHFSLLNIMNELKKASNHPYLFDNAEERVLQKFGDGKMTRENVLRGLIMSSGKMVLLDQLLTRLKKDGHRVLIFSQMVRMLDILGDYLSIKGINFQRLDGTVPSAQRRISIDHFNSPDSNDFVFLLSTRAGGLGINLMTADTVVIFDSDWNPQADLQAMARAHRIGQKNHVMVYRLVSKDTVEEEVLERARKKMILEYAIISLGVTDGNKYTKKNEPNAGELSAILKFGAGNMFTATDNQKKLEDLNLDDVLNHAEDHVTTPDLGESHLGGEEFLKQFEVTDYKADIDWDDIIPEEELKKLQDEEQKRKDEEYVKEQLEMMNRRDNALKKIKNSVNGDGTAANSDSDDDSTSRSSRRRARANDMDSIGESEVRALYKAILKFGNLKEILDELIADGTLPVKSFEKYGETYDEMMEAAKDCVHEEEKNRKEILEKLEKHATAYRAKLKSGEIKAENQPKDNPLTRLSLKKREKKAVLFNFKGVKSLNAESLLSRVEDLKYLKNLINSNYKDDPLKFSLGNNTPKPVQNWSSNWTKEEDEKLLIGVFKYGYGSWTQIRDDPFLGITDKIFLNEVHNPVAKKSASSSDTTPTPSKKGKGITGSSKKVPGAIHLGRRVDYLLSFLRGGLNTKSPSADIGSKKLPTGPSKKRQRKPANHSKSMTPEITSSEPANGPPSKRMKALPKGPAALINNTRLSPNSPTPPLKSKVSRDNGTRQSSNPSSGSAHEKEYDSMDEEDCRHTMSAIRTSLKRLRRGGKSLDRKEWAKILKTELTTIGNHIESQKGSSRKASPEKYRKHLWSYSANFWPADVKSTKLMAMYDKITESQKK

As to `O=C(c1cccnc1-n1cncn1)N1CCc2ccccc2C1`, the Percent Effect in [1] was -1.58%; in assay [2] it was 16.2%; in assay [3], -4%; in [4], 13.4%; with Trypanosoma cruzi it was 4.25%; in assay [5], 1.91%. Further, the Percent Effect in assay [6] is 8.1%; in the assay listed under Homo sapiens it was 4.11%; in assay [7], 5.82%; in assay [8], 9.76%; in [9], -2.56%.

For the compound `CN(C)CC(=O)N1CCOC2(CCCN(c3ncccc3F)C2)C1` (stereo not drawn), the Percent Effect in [1] is -5.7%; in assay [2], 8.11%; in assay [3], 1.61%; in [4] it was 5.4%; in the assay on Trypanosoma cruzi, 0%; in [5], 1.25%. Moreover, the Percent Effect in [6] is 4.48%; in the assay filed under Homo sapiens it was 8.63%; in [7], 7.92%; in assay [8] it was 13.4%; in assay [9], -5.27%.

Consider `CC(C)NC(=O)c1sccc1N(C)S(=O)(=O)c1ccc(Cl)cc1`, for which the Percent Effect was 2.02% in assay [1]; 7.89% in assay [2]; 10.6% in assay [3]; -13% in assay [4]; -7.5% with Trypanosoma cruzi; 11.8% in assay [5]. Besides, the Percent Effect in assay [6] was 13.1%; in the assay listed under Homo sapiens, 22.6%; in [7], -2.13%; in assay [8] it was 0%; in [9], -5.6%.

With `COCCCN1CCCN(C(C)C(=O)Nc2ccnn2C(C)C)CC1` (stereo not drawn), the Percent Effect in assay [1] was 0.586%; in [2], -2.7%; in assay [3] it was -1.72%; in [4], -1.48%; with Trypanosoma cruzi it was 0.195%; in [5] it was 2.08%. Moreover, the Percent Effect was 13.9% in assay [6]; -3.67% in the assay filed under Homo sapiens; 4.95% in assay [7]; -3.66% in assay [8]; -4.29% in assay [9].

For `CN1CCCc2cc(CNC(=O)c3ccc(NC4CC4)nc3)ccc21`, the Percent Effect was -1.41% in assay [1]; 6.33% in assay [2]; 52% in assay [3]; 6.12% in [4]; -0.923% with Trypanosoma cruzi; 2.8% in assay [5]. The Percent Effect in assay [6] is 0.515%; in the assay listed under Homo sapiens, -2.19%; in assay [7], 6.25%; in assay [8], 10.1%; in assay [9], -6.23%.

On to `c1ccc(C[C@H]2[C@H](N3CCOCC3)CCN2Cc2cccnc2)cc1`, for which the Percent Effect was -1.09% in [1]; 2.67% in [2]; 3.8% in assay [3]; 7.7% in [4]; -5.21% with Trypanosoma cruzi; -56.1% in [5]. The Percent Effect is 4.1% in [6]; -7.93% in the assay listed under Homo sapiens; 1.04% in [7]; 12.5% in assay [8]; -4.71% in assay [9].

Turning to `CCN1C(=O)C2(CCOCC2)c2cc(NC(=O)c3ccco3)ccc21`, the Percent Effect is -4.08% in [1]; 18.2% in assay [2]; -1.2% in [3]; 14.7% in assay [4]; 3.64% in the assay on Trypanosoma cruzi; -11% in assay [5]. For the same compound, the Percent Effect in assay [6] came out at 9.98%; in the assay filed under Homo sapiens, 14.7%; in assay [7], 5.38%; in assay [8], 11.1%; in [9], 3.7%.

As to `CN(C)CCN(Cc1ccc(Cl)cc1)C(=O)c1cc[nH]n1`, the Percent Effect in assay [1] was -2.91%; in assay [2], 20.8%; in assay [3] it was 3.16%; in assay [4], 18.6%; with Trypanosoma cruzi it was 2.23%; in assay [5], 3.53%. Besides, the Percent Effect was 17.9% in assay [6]; 3.16% in the assay filed under Homo sapiens; 7.37% in [7]; 17.9% in assay [8]; -5.67% in [9].

The record behind these values is ChEMBL document CHEMBL3988442, “University of Dundee, Small-Polar-MMV Screening Library” (2021).
